We go through 89 compounds from PubChem BioAssay AID652067 (The Scripps Research Institute Molecular Screening Center, 2013).

About 5,400 (1.5%) of roughly 370,000 compounds were called active. For the sample, actives were picked, then their nearest neighbours and some compounds at random. Unmarked numbers belong to inactive results.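 How the source made its calls: active means activation above the mean of all tested compounds plus 3 SD (cut at about 5.5% in these data); inactive means the rest.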

The assay deals with DAF-12 nuclear receptor (Haemonchus contortus). Put plainly: H. contortus DAF-12 nuclear receptor activators, primary screen, cell-based, luminescence, HEK293, lit1-tk-luc reporter (AID 652067).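 Further: 100% = response to 3 µM Δ7-dafachronic acid high control.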 The note with it: HEK293 hcDAF-12 lit1-tk-luc reporter, at 6.8 µM, active compounds read high, 0% DMSO, 100% Δ7-dafachronic acid.
Turning to `O=C1c2ccccc2C(c2nc3ccccc3[nH]2)N1c1ccccc1` (centres undefined), the activation is -0.51%.
With `COC(=O)[C@]12C[C@H](CC(=O)N3CCOCC3)C(=O)N(Cc3ccc(Cl)cc3Cl)C1=C[C@H](COCc1ccccc1)O[C@@H]2C` the figure was -3.03%.
For the compound `CCOCc1nnc(NC(=O)CCC2CCCCC2)s1`, the activation is -1.11%.
For `COC(=O)[C@]12C[C@H](CC(=O)NCCc3ccccc3OC)C(=O)N(Cc3ccccc3)C1=C[C@H](C(C)C)O[C@@H]2C1CC1`, the activation was -0.81%.
In the case of `C=CCN1C(=O)[C@H](CC(=O)N2CCN(C(=O)OCC)CC2)[C@@]2(C(=O)OCC)CCCC=C12`, the activation is -0.81%.
As for `O=C(C1CCCN1S(=O)(=O)c1ccccc1)N1CCc2ccccc2C1` (centres undefined), the activation is -0.91%.
On to `CCOC(=O)c1cccc(NC(=O)CN(C)S(=O)(=O)c2ccc(-c3cocn3)s2)c1`, for which the activation is -1.38%.
With `COC(=O)[C@]12C[C@H](CC(=O)NCc3ccc(OC)c(OC)c3)C(=O)N(Cc3ccccc3)C1=C[C@H](C(C)C)O[C@@H]2C1CC1` the figure was -0.82%.
Next, `COc1cc(OC)cc(-c2nc(=S)n3ccsc3n2)c1`: 1.3%.
For `CCOC(=O)c1ccc(-c2ccc3ncnc(N(C)Cc4sccc4C)c3c2)o1`, the activation was 0.56%.
For `O=C(CSc1nc2ccccc2s1)NN=Cc1ccc(O)cc1O`, the activation is -0.04%.
With `CCOC(=O)N1CCN(C(=O)C[C@H]2C[C@@]3(C(=O)OC)C(=C[C@H](C4CCCC4)O[C@@H]3C)N(Cc3ccccc3)C2=O)CC1` the figure was -0.64%; with `O=C(CCn1ccc([N+](=O)[O-])n1)Nc1nccs1`, -1.81%.
Take `C=CCN=C1NC(c2cccc(C(F)(F)F)c2)C(C(=O)OC)=C(C)N1C` (centres undefined): the activation was -0.27%.
Regarding `O=C1CCC2(CCC(c3ccc(Cl)cc3)CC2)N1CCO` (centres undefined), the activation is 0.94%.
Next, `C/C(=N/OC(=O)c1cccc(C(F)(F)F)c1)c1cnccn1`: -0.26%; `Clc1cccc(-c2nc3nc4ccccc4nc3n2Cc2ccco2)c1`: 7.47% (active); `COC(=O)c1cc(C(=O)OC)cc(N2C(=O)CC(N3CCN(c4ccccc4)CC3)C2=O)c1` (centres undefined): 0.25%.
Next, `COC(=O)[C@]12C[C@H](CC(=O)NCc3ccccc3)C(=O)N(Cc3ccccc3)C1=C[C@H](COCc1ccccc1)O[C@@H]2C`: -1.28%; `O=C(NCc1ccccc1)[C@H]1CCCN1C(=O)[C@@H]1CCCN1C(=O)c1ccc(Cl)cc1Cl`: -1.62%.
In the case of `COC(=O)[C@]12C[C@H](CC(=O)NCc3cccc4ccccc34)C(=O)N(CCc3ccc(OC)c(OC)c3)C1=C[C@H](C1CCCC1)O[C@@H]2C`, the activation is -3.52%.
With `O=C(Oc1ccc([N+](=O)[O-])cc1)c1ccc2ccccc2n1`, the activation was 8.61% (active).
Next, `CCNC(=O)c1cccc(NC(=O)C2CC(=O)N(CCc3ccccc3)C2)c1` (centres undefined): -0.37%; `CN(Cc1ccc(C(F)(F)F)cc1)C(=O)[C@H]1O[C@@H](n2cnc3c(N)ncnc32)[C@H](O)[C@@H]1O`: -3.28%.
As to `O=C(CSc1nc2ccccc2n1Cc1ccccc1Cl)N/N=C\c1c[nH]c2ccccc12`, the activation was 1.72%.
Next, `Nn1c(SCC(=O)Nc2ccc(S(N)(=O)=O)cc2)nnc1-c1n[nH]c2c1CCC2`: -1.75%; `Cc1cccc(C)c1NC(=O)C(c1ccc(C(F)(F)F)cc1)n1c(=O)c(-c2ccco2)nc2ccccc21` (centres undefined): 0.34%.
With `Nc1ccc(C(=O)Nc2ccccc2N)cc1` the figure was 10.3% (active); with `CCCC[C@H](C(=O)N(CC)c1ccccc1)[C@@H](O)c1ccc2ccccc2c1`, -1.18%; with `CC1CCN(c2ccc(C(=O)O)cc2NS(=O)(=O)c2ccc(Br)s2)CC1`, 0.68%.
Take `CCC(c1nc2ccccc2[nH]1)n1c(=O)c(-c2cccs2)nc2ccccc21` (centres undefined): the activation was -1.27%.
For the compound `COc1ccc(C(=O)NCC[N+](C)(C)C)cc1`, the activation was -0.19%.
On to `O=C(N[C@H](Cc1ccccc1)C(=O)N1CCCN(Cc2cccs2)CC1)[C@H]1O[C@@H](n2ccc(=O)[nH]c2=O)[C@H](O)[C@@H]1O`, for which the activation was -1.83%.
Next, `Cc1ccc(NC(=O)c2csc3c2CCCC3)cc1`: 11.3% (active).
With `COC(=O)C1=C(C)N(Cc2ccccc2C(F)(F)F)C(=NCc2ccc(OC)cc2)NC1c1cccc(C(F)(F)F)c1` (centres undefined) the figure was 0.01%; with `Cc1cc(C)c(C=NNc2nc3c([nH]2)c(=O)n(C)c(=O)n3C)c(C)c1`, 1.11%.
With `O=S1(=O)c2c(cccc2N2CCCCC2)O[C@H](COCc2ccccc2)CN1C1CC1` the figure was -2.09%; with `CN(NC(=O)C1CC(=O)N(c2ccccc2)C1)C1=NS(=O)(=O)c2ccccc21` (centres undefined), 1.93%; with `Clc1ccc2nc(CSc3ccccc3)cn2c1`, 6.03% (active).
As for `COc1ccc(C(=O)COC(=O)c2ccc3ccccc3n2)cc1`, the activation was 0.42%.
Next, `O=C(CC1SCCNC1=O)Nc1ccc(Cl)cc1` (centres undefined): 1.04%; `CCOc1ccccc1NC(=O)c1cccnc1`: -0.55%.
Next, `CC(C)(C)OC(=O)N/N=C/c1ccc(C(=O)O)cc1`: 7.41% (active).
For the compound `O=[N+]([O-])c1cc([N+](=O)[O-])c2cccnc2c1O`, the activation is 3.46%.
With `CCOC(=O)C1=C(C(=O)OCC)C2N(Cc3ccc(C#N)cc3)c3ccccc3[C@@]23C[C@@H](C(=O)OC)N(S(=O)(=O)c2ccc(F)cc2)C3=N1` (some centres undefined) the figure was 0.61%; with `COC(=O)C1=C(C(=O)OC)C2C=C(C(C)C)C1C(=O)C2(C)O` (centres undefined), -1.42%; with `N#Cc1ccc(N2Cc3ccccc3/C2=N/C(=O)Nc2ccc(Cl)cc2)cc1`, -0.08%.
With `FC(F)(F)c1nc(-c2ccccc2)ncc1-c1nnnn1-c1ccccc1` the figure was -4.23%; with `O=C(COc1cccc(Cl)c1)NCc1ccccc1`, 6.74% (active).
With `Cc1cc(O)cc(O)c1C(=O)Cc1cnn(-c2ccccc2)c1` the figure was -1.81%.
Turning to `Nc1[nH]c(/C=C2/CCCCC2n2[nH]c(=O)n(-c3ccccc3)c2=O)c(Cc2ccccc2)[n+]1Cc1ccccc1` (centres undefined), the activation was -2.89%.
Regarding `CN(C)[C@H]1CCN(c2cccc3c2S(=O)(=O)N2CC[C@H](C2)O3)C1`, the activation was 1.72%.
Next, `COC(=O)c1cccc(Cn2ccc3ccc(-c4ccc5ccn(C(=O)C6CCCCC6)c5c4)cc32)c1`: 2.46%.
With `Oc1ccc(/C=C/c2c(F)cccc2F)c2cccnc12` the figure was -3.66%.
As to `Cn1c(NC(=O)c2ccccc2)nc2ccccc21`, the activation is 14.3% (active).
Next, `Cc1ccc(S(=O)(=O)NCCC(=O)Nc2cccc(S(N)(=O)=O)c2)cc1C`: -1.34%; `COc1ccc(C(=O)OCCN2CCN(C3CN(Cc4cn(Cc5ccccc5F)nn4)S(=O)(=O)C3)CC2)cc1OC` (centres undefined): -3.13%.
Next, `NC(N)=N/N=C/c1ccc(OCc2ccc(Cl)cc2Cl)cc1`: -1.35%.
With `COc1ccccc1S(=O)(=O)c1c(C)cc(C)[nH]c1=O` the figure was 0.35%; with `CC(=O)Nc1cccc(-c2csc(Nc3cccc(C)n3)n2)c1`, 6.6% (active).
On to `C=CCN1C(=O)[C@@H](CC(=O)N2CCN(C(=O)c3ccco3)CC2)[C@]2(C(=O)OC)CCCCC=C12`, for which the activation is 1.06%.
`O=C(NC(Cc1ccccc1)C(=O)O)/C(=C\c1ccccc1)NC(=O)c1ccco1` (centres undefined): the activation is -0.54%.
`COC(=O)C1=C(C)N(Cc2cccc(C(F)(F)F)c2)C(=NCc2ccccc2)NC1c1ccccc1C(F)(F)F` (centres undefined): the activation was -0.61%.
Regarding `O=C(Nc1ccc2c(c1)CCC2)c1ccc(Br)s1`, the activation is 9.52% (active).
`c1ccc(-c2c[nH]c(-c3ccccc3)c2)cc1`: the activation was 2.47%.
Next, `CCOC(=O)c1c(NC(=S)Nc2ccccc2)sc2c1CCN(C)C2`: 0.34%.
Next, `COc1ccc(C2=NN(C(=O)c3ccccc3C(=O)O)C(c3ccccc3O)C2)cc1` (centres undefined): 12.9% (active); `Cn1c(SCc2nc3ccccc3s2)nnc1-c1ccc2c(c1)OCO2`: 3.52%.
With `COC(=O)C1=C(C)N(Cc2ccccc2C(F)(F)F)C(=NCC2CC2)NC1c1cccc(Cl)c1` (centres undefined) the figure was -1.98%.
Take `Cc1ccccc1C(=O)Nc1ccccc1Sc1ccccc1`: the activation is -0.9%.
With `Nn1c(SCC(=O)Nc2cccc3ccccc23)nnc1-c1cc(-c2ccc(F)cc2)n[nH]1` the figure was -1.52%.
With `O=C(NC(=O)c1ccccc1)Nc1ccccc1O` the figure was 12.2% (active); with `Cc1ccc(S(=O)(=O)NCCC(=O)NCc2ccc(Cl)cc2)cc1C`, 2.24%.
With `O=S1(=O)c2ccc(N3CCN(Cc4ccccc4F)CC3)cc2Oc2ccccc2CN1Cc1cn(Cc2ccc(Cl)cc2)nn1` the figure was 0.96%; with `COc1ccccc1OCc1nc2ccccc2s1`, 17.9% (active).
As for `CC(C)CNc1cccc2c1S(=O)(=O)N(Cc1cn(Cc3ccc(Cl)cc3)nn1)Cc1ccccc1O2`, the activation was -0.84%.
With `Cc1ccc(-c2nc3ccccc3[nH]2)cc1N`, the activation is 10.9% (active).
On to `CC1=C(N2CCN(c3ncccn3)CC2)CCC1=O`, for which the activation was -1.78%.
With `c1ccc(C2CNCc3c2ccc2ccccc32)cc1` (centres undefined), the activation was 6.29% (active).
Next, `CCOCCCNC(=O)C(NC(=O)Cc1c[nH]c2ccccc12)c1ccc(OC)cc1` (centres undefined): 5.82% (active); `O=C(c1ccccc1)c1ccc(-c2ccccc2C(=O)NC2CCCCN(Cc3ccc(Cl)cc3)C2=O)cc1` (centres undefined): -0.91%.
Next, `Cc1nc(N2CCCCC2)sc1C=O`: -0.55%; `O=C(Nc1ccccc1)Nc1nnc(COc2ccccc2F)s1`: -0.12%; `COc1ccc(-c2nnn(Cc3nc(N)nc(N4CCCCC4)n3)n2)cc1`: -2.9%.
On to `CN(CC(=O)NC(=O)Nc1ccccc1F)Cc1ccccc1`, for which the activation was -0.6%.
Next, `Nc1nc2cc(Cl)ccc2n1N`: -0.75%; `CC(C)(C)C(c1nc2ccccc2[nH]1)n1c(Cc2csc3ccccc23)nc2ccccc21` (centres undefined): 6.12% (active).
Take `Cc1cccc(/C(N)=N/OC(=O)c2ccccc2Cl)c1`: the activation is 10.8% (active).
With `COc1ccc(OC)c(-n2cc3c(=O)n(C)c(=O)n(C)c3c2)c1` the figure was -1.87%.
